This is part of a sample that, as a whole, favours compounds with a hit. Of some 79,000 tested, about 15% had one in any assay. Active and inactive are the calls of the source. Rule as the data show it: active = growth inhibition above about 70%; inactive = the rest.
Assays:
[1] = NCI Yeast Anticancer Drug Screen. Data for the rad50 strain (AID 155);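 also: 0% = growth of vehicle-only cultures of the same strain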; details: S. cerevisiae rad50 strain growth inhibition, stronger effect = higher value
Outline: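 Readout: growth inhibition relative to vehicle-treated cultures. Compound exposure was carried out in a genetically defined yeast strain deficient in DNA damage repair.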

[2] = NCI Yeast Anticancer Drug Screen. Data for the mec2-1 strain (AID 157); details: S. cerevisiae mec2-1 strain, stronger effect = higher value
Outline: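 Strain: mec2-1 (DNA repair/cell cycle alteration). Compound exposure, then growth measured; inhibition expressed relative to vehicle.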

[3] = NCI Yeast Anticancer Drug Screen. Data for the sgs1 mgt1 strain (AID 161);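 also: 0% = growth of cultures given vehicle only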; details: S. cerevisiae sgs1 mgt1 strain, stronger effect = higher value
Outline: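 Inhibition of yeast growth, normalised to vehicle-treated controls, is reported for a strain bearing genetic alterations in DNA damage repair.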

[4] = NCI Yeast Anticancer Drug Screen. Data for the cln2 rad14 strain (AID 165);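 also: 0% = growth equal to vehicle treated cultures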; details: S. cerevisiae cln2 rad14 strain, stronger effect = higher value
Outline: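 Compounds are applied to the cln2 rad14 yeast strain, and growth is then compared with that of vehicle-treated cultures to give inhibition.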

[5] = NCI Yeast Anticancer Drug Screen. Data for the bub3 strain (AID 167); details: S. cerevisiae bub3 mutant strain, stronger effect = higher value
Outline: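 Readout: yeast growth inhibition, expressed relative to vehicle-only wells. The test organism is a mutant strain from a panel with lesions in DNA repair or checkpoint genes.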

[6] = NCI Yeast Anticancer Drug Screen. Data for the mlh1 rad18 strain (AID 175); details: S. cerevisiae mlh1 rad18 strain growth inhibition, stronger effect = higher value
Outline: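 Read-out is yeast growth inhibition, calculated against vehicle-only controls. The compound was applied to a strain engineered with DNA damage repair alterations.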

[7] = at 5.0 µM (retest, dose inferred, filed as 0.5)
[8] = at 50.0 µM (retest, dose inferred, filed as 5.0)

Measured: growth inhibition

O=c1cccc(C2CC(CO)C3CCCCN3C2)[nH]1 (stereo not given)
inactive: [1]; [7] 1% | [1]; [8] -1% | [1]; at 50.0 µM 69.3% | [2]; [7] 1% | [2]; [8] -2% | [3]; [7] 2% | [3]; [8] 1% | [3]; at 50.0 µM 57.5% | [4]; [7] -8% | [4]; [8] -12% | [4]; at 50.0 µM 37.3% | [5]; [7] 3% | [5]; [8] 2% | [5]; at 50.0 µM 53.2% | [6]; [7] -2% | [6]; [8] -3% | [6]; at 50.0 µM -50.8%
active: [2]; at 50.0 µM 91.8%

N#CC(C#N)=Cc1ccc(Cl)o1
inactive: [1]; [7] 2% | [1]; [8] 54% | [1]; at 50.0 µM 59.6% | [2]; [7] 4% | [2]; [8] 47% | [2]; at 50.0 µM 50% | [3]; [7] 2% | [3]; [8] 24% | [3]; at 50.0 µM 61.8% | [4]; [7] -6% | [4]; [8] 26% | [4]; at 50.0 µM 42.4% | [5]; [7] -2% | [5]; [8] 35% | [5]; at 50.0 µM 45% | [6]; [7] 1% | [6]; [8] 29%
active: [6]; at 50.0 µM 82.8%

CCCCCCCC(=O)[O][Hg][c]1ccccc1
active: [1]; [7] 99% | [1]; [8] 99% | [1]; at 50.0 µM 99.5% | [2]; [7] 100% | [2]; [8] 100% | [2]; at 50.0 µM 99.8% | [3]; [7] 100% | [3]; [8] 100% | [3]; at 50.0 µM 99.7% | [4]; [7] 99% | [4]; [8] 99% | [4]; at 50.0 µM 99.5% | [5]; [7] 100% | [5]; [8] 99% | [5]; at 50.0 µM 99.8% | [6]; [7] 100% | [6]; [8] 100% | [6]; at 50.0 µM 99.7%

CC(C)(C)OOC(=O)/C=C\C(=O)OOC(C)(C)C
active: [4]; at 50.0 µM 75.3%
inactive: [1]; [7] 1% | [1]; [8] -1% | [1]; at 50.0 µM 5.05% | [2]; [7] -2% | [2]; [8] -1% | [2]; at 50.0 µM -15.1% | [3]; [7] 0% | [3]; [8] 0% | [3]; at 50.0 µM 8.55% | [4]; [7] 1% | [4]; [8] -8% | [5]; [7] 2% | [5]; [8] 0% | [5]; at 50.0 µM 9.7% | [6]; [7] 1% | [6]; [8] 0% | [6]; at 50.0 µM -12.7%

NC[CH2][Sn]([c]1ccccc1)([CH]1CCCCC1)[CH]1CCCCC1
active: [1]; [7] 99% | [1]; [8] 98% | [1]; at 50.0 µM 99% | [2]; [7] 100% | [2]; [8] 99% | [2]; at 50.0 µM 98.7% | [3]; [7] 100% | [3]; [8] 99% | [3]; at 50.0 µM 93.3% | [4]; [7] 98% | [4]; [8] 98% | [4]; at 50.0 µM 97.5% | [5]; [7] 98% | [5]; [8] 98% | [5]; at 50.0 µM 98.5% | [6]; [7] 100% | [6]; [8] 98% | [6]; at 50.0 µM 98.9%

Cc1cc[n+](C2=C(Nc3c(C)cccc3C)C(=O)c3ccccc3C2=O)cc1
active: [1]; [8] 88% | [1]; at 50.0 µM 89.7% | [2]; at 50.0 µM 73.2% | [6]; at 50.0 µM 71.2%
inactive: [1]; [7] 44% | [2]; [7] 5% | [2]; [8] 61% | [3]; [7] -6% | [3]; [8] 67% | [3]; at 50.0 µM 68.1% | [4]; [7] -7% | [4]; [8] 54% | [4]; at 50.0 µM 15.2% | [5]; [7] 6% | [5]; [8] 66% | [5]; at 50.0 µM 48.4% | [6]; [7] -1% | [6]; [8] 51%

C[N+](C)(C)CC1Cc2ccccc2C1=O (stereo not given)
inactive: [1]; [7] 25% | [2]; [7] 20% | [3]; [7] 14% | [4]; [7] 10% | [5]; [7] 32% | [6]; [7] 26%
active: [1]; [8] 98% | [1]; at 50.0 µM 90% | [2]; [8] 99% | [2]; at 50.0 µM 93.2% | [3]; [8] 99% | [3]; at 50.0 µM 92% | [4]; [8] 85% | [4]; at 50.0 µM 90.5% | [5]; [8] 99% | [5]; at 50.0 µM 91.5% | [6]; [8] 99% | [6]; at 50.0 µM 92.5%

NC1=NC(=O)N2CC12 (stereo not given)
inactive: [1]; [7] 30% | [1]; [8] 36% | [1]; at 50.0 µM 48.5% | [2]; [7] 13% | [2]; [8] 7% | [2]; at 50.0 µM -9.3% | [3]; [7] 25% | [3]; [8] 16% | [3]; at 50.0 µM 8.2% | [4]; [7] 20% | [4]; [8] 15% | [4]; at 50.0 µM 11.4% | [5]; [7] 21% | [5]; [8] 18% | [5]; at 50.0 µM 7% | [6]; [7] 29% | [6]; [8] 52% | [6]; at 50.0 µM 6.4%

C[Se]C([Se]C)=C([Se]C)[Se]C
inactive: [1]; [7] 9% | [1]; at 50.0 µM 29.5% | [2]; [7] 3% | [3]; [7] -1% | [3]; at 50.0 µM 52% | [4]; [7] 2% | [4]; [8] 59% | [4]; at 50.0 µM 45.2% | [5]; [7] 5% | [5]; at 50.0 µM -0.4% | [6]; [7] 1%
active: [1]; [8] 95% | [2]; [8] 91% | [2]; at 50.0 µM 99% | [3]; [8] 99% | [5]; [8] 92% | [6]; [8] 94% | [6]; at 50.0 µM 85.3%

CCCCCCCCCCCCCC(=O)O[C@H]1CC[C@H](NC(=O)[C@H](OC)[C@H](O)[C@@H](O)[C@H](O)/C=C/C(C)C)C(=O)NC1
inactive: [1]; [7] -1% | [2]; [7] 4% | [3]; [7] -2% | [4]; [7] 11% | [5]; [7] 4% | [6]; [7] -1%
active: [1]; [8] 93% | [1]; at 50.0 µM 88.1% | [2]; [8] 96% | [2]; at 50.0 µM 87.4% | [3]; [8] 92% | [3]; at 50.0 µM 89.5% | [4]; [8] 93% | [4]; at 50.0 µM 71.5% | [5]; [8] 96% | [5]; at 50.0 µM 92.2% | [6]; [8] 94% | [6]; at 50.0 µM 85.6%
